# Bioassay records (PubChem)
# This is a sample that favours compounds with a hit; in the whole collection about 27% have one here.
# CYP2C19 inh: blockers of cytochrome P450 2C19 activity – biochemical, luminescence, ADME assay, primary screen; hit rate 21% among 96,000; CYP2C19 Supersomes, luciferin-H EGE luminescence, 30 min; inhibition, % at 5 µM; AID 778, 2007;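 active = CYP2C19 inhibition above a set limit at 5 µM in the primary screen, cut at about 50% in these data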;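 also: plate controls were negative control wells for no effect and 2.5 mM tranylcypromine positive control for full effect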
# CYP2C19 activ: human CYP2C19 activators, primary screen, biochemical, luminescence. Cytochrome P450 2C19 (Homo sapiens), P33261. activation factor at 5 µM. 96,000 tested, under 10 active. recombinant CYP2C19, luciferin-H EGE luminescence; active compounds read high; 0 = fully inhibited enzyme, 1 = untreated enzyme;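 active = activation factor of at least 2 at 5 µM in the primary screen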;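 also: 0 = wells with 2.5 mM tranylcypromine and 1 = vehicle-only wells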
# CYP2C9 inhib: blockers of cytochrome P450 2C9 activity – biochemical, luminescence, ADME assay, primary screen; P11712; inhibition, % at 5 µM; hit rate 20% among 96,000; CYP2C9 Supersomes, luciferin-H conversion; AID 777, 2007;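 active = blocking of liver enzyme CYP2C9 beyond about 50% at 5 µM, limit read from the data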
# Target sequence (P11712 whole entry, looked up): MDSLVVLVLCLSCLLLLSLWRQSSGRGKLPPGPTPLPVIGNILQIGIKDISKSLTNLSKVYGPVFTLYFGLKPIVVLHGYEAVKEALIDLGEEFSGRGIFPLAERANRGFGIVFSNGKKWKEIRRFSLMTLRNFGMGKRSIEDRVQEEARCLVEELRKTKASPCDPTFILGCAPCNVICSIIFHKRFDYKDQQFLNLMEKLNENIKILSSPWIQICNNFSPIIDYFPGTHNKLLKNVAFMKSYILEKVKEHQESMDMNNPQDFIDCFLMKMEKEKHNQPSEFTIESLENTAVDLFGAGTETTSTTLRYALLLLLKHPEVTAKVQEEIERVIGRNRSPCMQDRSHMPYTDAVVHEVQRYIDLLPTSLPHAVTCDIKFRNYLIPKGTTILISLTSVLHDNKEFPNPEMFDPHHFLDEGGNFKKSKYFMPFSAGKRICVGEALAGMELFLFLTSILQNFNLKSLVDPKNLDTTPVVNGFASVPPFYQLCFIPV
# sEH inh: soluble epoxide hydrolase inhibitors, primary screen, biochemical, human sEH; Bifunctional epoxide hydrolase 2 (Homo sapiens), P34913; recombinant human sEH enzymatic activity assay; inhibition, % at 2 µM; hit rate 0.34% among 91,000; in the data active = inhibition above about 80%
# sEH act: soluble epoxide hydrolase activators, primary screen, biochemical, human sEH | purified human sEH enzymatic activity, activator screen | activation, % at 2 µM | hit rate 0.04% among 91,000; in the data active = activation above about 37%
# CYP2C9 act: human CYP2C9 activators, primary screen, biochemical, luminescence; Cytochrome P450 2C9 (Homo sapiens), P11712; recombinant CYP2C9, luciferin-H conversion; active compounds read high; factor 1 = untreated enzyme, 0 = blocked; activation factor at 5 µM; hit rate 1.4% among 96,000;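 active = activation factor of 2 or more for CYP2C9 at a 5 µM dose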;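 also: 0 = sulfaphenazole-blocked wells and 1 = vehicle-only wells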
# An asterisk follows results filed as active; / = no result shown.
SMILES,CYP2C19 inh,CYP2C19 activ,CYP2C9 inhib,sEH inh,sEH act,CYP2C9 act
Nc1n[nH]c2c1C1(CCCCC1)Cc1ccccc1-2,58.0*,0.4,33.4,/,/,0.7
COc1cc(C(C(=O)NC(C)(C)C)N(Cc2ccc3c(c2)OCO3)C(=O)c2cnccn2)cc(OC)c1OC (stereo not given),-0.9,1,-26.9,-5.8,6.0,1.3
CNc1nc(-c2c[nH]c3ccccc23)cs1,72.6*,0.3,77.6*,-5.7,7.8,0.2
O=C(COc1ccc(-n2cnnn2)cc1)NC(=O)NCc1ccccc1,16.6,0.8,15.9,1.1,-0.9,0.8
O=C(CN1CCOCC1)NCC12CC3CC(CC(C3)C1)C2,-1.5,1,2.2,/,/,1
CCCNC(=O)c1ccccc1NC(=O)C1COc2ccccc2O1 (stereo not given),58.7*,0.4,30.7,-5.7,4.1,0.7
O=C(NCc1ccco1)C1CC(=O)N(c2ccc(O)cc2)C1 (stereo not given),-4.9,1,-146.6,10.6,-10.6,2.5*
COc1cccc(CSc2nnc(-c3ccco3)n2C)c1,95.0*,0.1,16.6,2.5,-4.8,0.8
O=C(O)/C=C\C(=O)Nc1ccccc1C#Cc1ccccc1,2.6,1,62.1*,0.5,0.0,0.4
CCOC(=O)c1c(-c2cccs2)csc1NC(=O)CN1CC(C)OC(C)C1 (stereo not given),32.5,0.7,69.0*,/,/,0.3
O=C1c2ccccc2C(Nc2ccc(S(=O)(=O)N3CCCCCC3)cc2)N1c1ccccn1 (stereo not given),-15.9,1.2,-4.7,26.1,-26.7,1
COc1ccc(CCNC(=O)C2CCCN(C(=O)N(C)C)C2)c(OC)c1 (stereo not given),-3.3,1,-6.6,/,/,1.1
COc1cc(S(=O)(=O)Nc2cccc(C(=O)O)c2)c(OC)cc1Cl,-10.2,1.1,-10.0,3.0,-0.9,1.1
CCNCCNC(=O)c1c(O)c2ccccc2n(CC)c1=O,-1.3,1,-17.0,/,/,1.2
Cc1cc(C(=O)O)c2ccccc2n1,-10.3,1.1,9.6,-18.4,11.8,0.9
O=C(CSc1nnc2scc(-c3ccccc3)n12)Nc1ccc2c(c1)OCCO2,35.4,0.6,52.9*,7.8,-6.6,0.5
CC(C)(C)NS(=O)(=O)c1cnc(Cl)c(Cl)c1,90.2*,0.1,-0.6,-10.4,10.5,1
O=C1c2cccnc2C(Nc2ccc(S(=O)(=O)N3CCCCC3)cc2)N1Cc1ccccc1 (stereo not given),12.9,0.9,32.7,-0.9,0.9,0.7
COc1ccc(N2Cc3cccc(C(=O)NC(C)CCc4ccco4)c3C2=O)cc1 (stereo not given),85.0*,0.2,92.5*,-22.6,23.4,0.1
CC1(C)SCC2C(=O)N3C(CSC3(C)C)C(=O)N21 (stereo not given),14.5,0.9,9.7,25.5,-25.8,0.9
CC1Cc2nc(SCC(=O)N3CCN(c4ccccc4)CC3)n(CCc3ccccc3)c(=O)c2S1 (stereo not given),31.1,0.7,75.6*,1.6,0.1,0.2
COc1ccc(C(=O)Nn2c(SCC(=O)c3ccccc3)nc3ccccc3c2=O)cc1,-2.7,1,36.8,1.5,-2.9,0.6
Brc1ccc(-c2nn3c(-c4ccncc4)nnc3s2)o1,68.8*,0.3,15.5,/,/,0.8
S=P(c1ccc(N2CCOCC2)cc1N1CCOCC1)(N1CCOCC1)N1CCOCC1,25.4,0.7,17.7,/,/,0.8
Cc1cccc2c(=O)cc(C)n(CC(=O)N3CCOCC3)c12,32.2,0.7,0.8,0.5,2.5,1
SMILES,CYP2C19 inh,CYP2C19 activ,CYP2C9 inhib,sEH inh,sEH act,CYP2C9 act
CCCCNC(=O)CSc1nc2ccccc2c(=O)n1C1CCCC1,26.3,0.7,56.4*,-1.0,1.4,0.4
CCOC(=O)C1=C(C)NC2=C(C(=O)CC(C)(C)C2)C1c1ccc2c(c1)CCCN2C (stereo not given),23.7,0.8,30.4,3.7,-5.5,0.7
Cc1cccc(N2C(=O)CC(Sc3nc(C)cc(C)n3)C2=O)c1 (stereo not given),39.8,0.6,15.1,0.3,2.9,0.8
COc1cccc(NC(=O)C(NCCC(C)C)c2ccccc2)c1 (stereo not given),29.0,0.7,27.5,4.5,-5.3,0.7
Cc1ccc(NC(=O)N2CCN(Cc3ccc4c(c3)OCO4)CC2)cc1,34.1,0.7,81.2*,16.4,-16.8,0.2
Cc1ccc(/C=N/NC(=O)c2c[nH]c3ccccc23)s1,19.3,0.8,13.9,7.9,-6.3,0.9
O=S(=O)(c1ccccc1)c1cnc(-c2cccnc2)nc1-c1ccccc1,7.9,0.9,13.0,11.8,-14.1,0.9
